“And” between values parts separate entries of the source, which are not always exact repeats. Equal entries are not always repeated. Inconclusive results are not listed. More than one record can exist for a structure, and the calls need not agree. The source made the active and inactive calls. The calls were made as follows, unless noted: active = hit-call score of the fitted dose curve at least 0.9, where 1 is the maximum; inactive = score below 0.9.
What was measured:
[1] = read-out: Signal transducer and activator of transcription 3 (Homo sapiens) (UniProt P40763); assay: LTEA_HepaRG_STAT3: Life Technologies and Expression Analysis (LTEA) Assay for Signal transducer and activator of transcription (STAT3) using HepaRG (AID 2283529); conditions: mRNA level, 48 h; actives raise or lower the signal
Outline: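 STAT3 transcript quantified by qRT-PCR against three housekeeping genes (ACTB, GAPDH, POLR2A), fitted both directions relative to DMSO. HepaRG cultures exposed 48 h to eight half-log concentrations, top 100 uM, 0.5% DMSO, serum-free induction medium.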

[2] = read-out: solute carrier (SLCO1B1), SLCO1B1 (gene 10599); assay: LTEA_HepaRG_SLCO1B1: Life Technologies and Expression Analysis (LTEA) Assay for solute carrier (SLCO1B1) using HepaRG (AID 2283530); conditions: mRNA level, 48 h; actives raise or lower the signal
Outline: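 Gain or loss of SLCO1B1 mRNA is fitted against the 0.5% DMSO vehicle in human HepaRG liver cells treated 48 h at up to 100 uM in half-log steps. Expression comes from qRT-PCR normalized to endogenous controls.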

[3] = read-out: sulfotransferase 2A1 (SULT2A1), SULT2A1 (gene 6822); assay: LTEA_HepaRG_SULT2A1: Life Technologies and Expression Analysis (LTEA) Assay for sulfotransferase 2A1 (SULT2A1) using HepaRG (AID 2283531); conditions: mRNA level, 48 h; actives raise or lower the signal
Outline: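 Cells were plated and cultured 48 h, switched to serum-free induction medium, then dosed in duplicate for 48 h (8 concentrations, max 100 uM). RNA was isolated and SULT2A1 expression measured by qRT-PCR; gain or loss of signal fitted relative to DMSO.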

[4] = read-out: Transforming Growth Factor (TGFA), TGFA (gene 7039); assay: LTEA_HepaRG_TGFA: Life Technologies and Expression Analysis (LTEA) Assay for Transforming Growth Factor (TGFA) using HepaRG (AID 2283532); conditions: mRNA level, 48 h; actives raise or lower the signal
Outline: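 TGFA transcript quantified by qRT-PCR (Fluidigm arrays) against three housekeeping genes, after 48 hours chemical treatment of HepaRG cells. Top concentration 100 uM with half-log dilutions, 8 points, duplicates, 0.5% DMSO.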

[5] = read-out: Transforming Growth Factor (TGFB1), TGFB1 (gene 7040); assay: LTEA_HepaRG_TGFB1: Life Technologies and Expression Analysis (LTEA) Assay for Transforming Growth Factor (TGFB1) Transporter using HepaRG (AID 2283533); conditions: mRNA level, 48 h; actives raise or lower the signal
Outline: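 Expression change of TGFB1 in human HepaRG cells is measured after a 48 h chemical exposure, up to 100 uM in 0.5% DMSO vehicle. Curves are fitted in both directions relative to the DMSO baseline.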

TIMP1, TIMP1 (gene 7076) = assay: LTEA_HepaRG_TIMP1: Life Technologies and Expression Analysis (LTEA) Assay for TIMP1 using HepaRG (AID 2283534); conditions: mRNA level, 48 h; actives raise or lower the signal
Outline: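 We dosed human liver HepaRG cultures for 48 hours with up to 100 uM test chemical and measured TIMP1 expression by qRT-PCR. Activity in either direction is fitted relative to the 0.5% DMSO vehicle.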

[6] = read-out: Tumor necrosis factor receptor 1 (TNFRSF1A), TNFRSF1A (gene 7132); assay: LTEA_HepaRG_TNFRSF1A: Life Technologies and Expression Analysis (LTEA) Assay for Tumor necrosis factor receptor 1 (TNFRSF1A) using HepaRG (AID 2283535); conditions: mRNA level, 48 h; actives raise or lower the signal
Outline: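 Expression of TNFRSF1A in human HepaRG liver cells was measured by qRT-PCR 48 h after chemical dosing (maximum 100 uM). Bidirectional curve fitting used 0.5% DMSO as baseline.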

[7] = read-out: Thyroid Hormone Responsive (THRSP), THRSP (gene 7069); assay: LTEA_HepaRG_THRSP: Life Technologies and Expression Analysis (LTEA) Assay for Thyroid Hormone Responsive (THRSP) using HepaRG (AID 2283536); conditions: mRNA level, 48 h; actives raise or lower the signal
Outline: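 THRSP transcript quantified by Fluidigm qRT-PCR against three housekeeping genes after 48 h chemical exposure of HepaRG cells in serum-free induction medium; eight-point half-log series, top 100 uM, 0.5% DMSO vehicle, duplicate wells.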

[8] = read-out: Cellular tumor antigen p53 (Homo sapiens) (UniProt P04637); assay: LTEA_HepaRG_TP53: Life Technologies and Expression Analysis (LTEA) Assay for Tumor Protein P53 (TP53) using HepaRG (AID 2283537); conditions: mRNA level, 48 h; actives raise or lower the signal
Outline: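 Differentiated HepaRG cells in serum-free induction medium exposed 48 h in duplicate to 8 half-log concentrations, top 100 uM, 0.5% DMSO. TP53 mRNA by TaqMan qRT-PCR (Fluidigm), normalized to ACTB, GAPDH, POLR2A; fitted bidirectionally versus DMSO.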

[9] = read-out: UDP glucuronosyltransferase (UGT1A1), UGT1A1 (gene 54658); assay: LTEA_HepaRG_UGT1A1: Life Technologies and Expression Analysis (LTEA) Assay for UDP glucuronosyltransferase (UGT1A1) using HepaRG (AID 2283538); conditions: mRNA level, 48 h; actives raise or lower the signal
Outline: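 Cells are plated, cultured 48 h, switched to serum-free induction medium, then dosed 48 h at eight concentrations (max 100 uM, 0.5% DMSO). RNA is isolated and UGT1A1 expression measured by qRT-PCR; changes versus DMSO are fitted in both directions.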

[10] = read-out: UDP glucuronosyltransferase (UGT1A6), UGT1A6 (gene 54578); assay: LTEA_HepaRG_UGT1A6: Life Technologies and Expression Analysis (LTEA) Assay for UDP glucuronosyltransferase (UGT1A6) using HepaRG (AID 2283539); conditions: mRNA level, 48 h; actives raise or lower the signal
Outline: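 Endpoint is UGT1A6 transcript induction or loss in a human liver cell line, quantified by TaqMan qRT-PCR 48 h after dosing. Concentrations ran from 100 uM downward in half-log steps in 0.5% DMSO; activity was fitted in both directions versus vehicle.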

[11] = read-out: X-box binding protein 1 (XBP1), XBP1 (gene 7494); assay: LTEA_HepaRG_XBP1: Life Technologies and Expression Analysis (LTEA) Assay for X-box binding protein 1 (XBP1) using HepaRG (AID 2283540); conditions: mRNA level, 48 h; actives raise or lower the signal
Outline: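 Human HepaRG monolayers receive test chemical for 48 h across an eight-point half-log series starting at 100 uM. XBP1 mRNA gain or loss is scored against DMSO by qRT-PCR.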

[12] = LTEA_HepaRG_LDH_cytotoxicity: Cytotoxicity Assessment in the Life Technologies and Expression Analysis (LTEA) Assay (AID 2283563; active = hit-call score of the fitted dose curve at least 0.9, where 1 is the maximum;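 as to AC50: LDH activity released into spent culture medium as a marker of cell death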)
Outline: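 Human HepaRG hepatic cells are treated with test chemicals for 48 h at up to 100 uM in 0.5% DMSO. Cytotoxicity is scored from medium LDH against the vehicle control.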

[13] = ATG_XTT_Cytotoxicity: Cytotoxicity Assessment in the Attagene TRANS-FACTORIAL HepG2 Assay (AID 2283584; active = hit-call score of the fitted dose curve at least 0.9, where 1 is the maximum;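 as to AC50: XTT signal for cell number as viability in transfected HepG2 cells; cells exposed to compound for 24 h before reading; active means loss of viability signal versus DMSO baseline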)
Outline: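 Transfect HepG2 with GAL4-UAS reporter units, dose compound, incubate 24 h, then measure viable cell number by XTT. Fit concentration response against DMSO baseline.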

[14] = target: Cellular tumor antigen p53 (Homo sapiens) (UniProt P04637); assay: TOX21_p53_BLA_p2_ratio: Tox21 HCT-116 p53 Agonism Beta-lactamase Assay, Ratio, Phase 2 (AID 2283592; active = hit-call score of the fitted dose curve at least 0.9, where 1 is the maximum)
Outline: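 Cleaved-to-uncleaved substrate ratio (460 vs 530 nm) measured in HCT116 cells with an inducible beta-lactamase reporter linked to p53 activity. Compounds incubated 16 h at 37C before 2 h room-temperature CCF4-AM loading.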

[15] = TOX21_p53_BLA_p3_viability: Viability Assessment in the Tox21 HCT-116 p53 Agonism Beta-lactamase Assay, Phase 3 (AID 2283593; active = hit-call score of the fitted dose curve at least 0.9, where 1 is the maximum;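 also: cells exposed to compound for 16 h before reading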)
Outline: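 Cellular ATP was quantified by CellTiter-Glo luminescence, read after 30 min at room temperature. Beforehand, HCT116 cells (4000/well) received compound 5 h post-seeding, 217-fold diluted from DMSO, then incubated 16 h at 37C.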

[16] = target: Cellular tumor antigen p53 (Homo sapiens) (UniProt P04637); assay: TOX21_p53_BLA_p3_ratio: Tox21 HCT-116 p53 Agonism Beta-lactamase Assay, Ratio, Phase 3 (AID 2283596; active = hit-call score of the fitted dose curve at least 0.9, where 1 is the maximum)
Outline: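 Cells were seeded at 4000/well, rested 5 h at 37C, then dosed with DMSO compound solutions (217-fold dilution) for 16 h. CCF4-AM substrate was loaded for 2 h at room temperature, and the 460/530 nm emission ratio was fitted for gain of signal versus DMSO.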

[17] = TOX21_p53_BLA_p4_viability: Viability Assessment in the Tox21 HCT-116 p53 Agonism Beta-lactamase Assay, Phase 4 (AID 2283597; active = hit-call score of the fitted dose curve at least 0.9, where 1 is the maximum;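 also: hits lower the luminescence signal meaning cytotoxicity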)
Outline: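 Viability is taken as cellular ATP: after 16 h compound exposure of HCT116 cells and a 2 h room-temperature CCF4-AM substrate step, CellTiter-Glo reagent is added and luminescence is measured 30 min later.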

[18] = target: Cellular tumor antigen p53 (Homo sapiens) (UniProt P04637); assay: TOX21_p53_BLA_p5_ratio: Tox21 HCT-116 p53 Agonism Beta-lactamase Assay, Ratio, Phase 5 (AID 2283599; active = hit-call score of the fitted dose curve at least 0.9, where 1 is the maximum)
Outline: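 Beta-lactamase reporter ratio (blue 460 nm over green 530 nm, 405 nm excitation) after 2 h CCF4-AM loading, in HCT-116 cells exposed 16 h at 37 C to compounds pinned at 217-fold dilution. Increases relative to DMSO baseline scored.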

[19] = TOX21_p53_BLA_p2_viability: Viability Assessment in the Tox21 HCT-116 p53 Agonism Beta-lactamase Assay, Phase 2 (AID 2283591; active = hit-call score of the fitted dose curve at least 0.9, where 1 is the maximum;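 also: compound exposure lasted 16 h at 37 °C; actives lower the ATP signal meaning cytotoxicity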)
Outline: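 Cytotoxicity readout: CellTiter-Glo ATP luminescence, 30 min at room temperature, after the beta-lactamase read. Cells were HCT116 exposed 16 h at 37C to compounds pin-transferred at 217-fold dilution from DMSO stocks.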

Measured: AC50

Sequence of Cellular tumor antigen p53 (Homo sapiens) (P04637 whole entry, looked up): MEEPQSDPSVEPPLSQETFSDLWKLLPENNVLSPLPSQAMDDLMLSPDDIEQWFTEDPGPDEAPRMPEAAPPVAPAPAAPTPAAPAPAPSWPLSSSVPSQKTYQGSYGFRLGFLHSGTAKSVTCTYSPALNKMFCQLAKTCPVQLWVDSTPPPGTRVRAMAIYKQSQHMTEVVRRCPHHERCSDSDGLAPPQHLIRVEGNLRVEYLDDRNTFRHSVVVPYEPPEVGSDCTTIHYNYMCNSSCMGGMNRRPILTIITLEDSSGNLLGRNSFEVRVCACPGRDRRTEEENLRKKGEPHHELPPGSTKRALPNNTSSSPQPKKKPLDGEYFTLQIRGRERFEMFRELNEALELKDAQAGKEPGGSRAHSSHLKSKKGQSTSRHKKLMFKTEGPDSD
Sequence of Signal transducer and activator of transcription 3 (Homo sapiens) (P40763 whole entry, looked up): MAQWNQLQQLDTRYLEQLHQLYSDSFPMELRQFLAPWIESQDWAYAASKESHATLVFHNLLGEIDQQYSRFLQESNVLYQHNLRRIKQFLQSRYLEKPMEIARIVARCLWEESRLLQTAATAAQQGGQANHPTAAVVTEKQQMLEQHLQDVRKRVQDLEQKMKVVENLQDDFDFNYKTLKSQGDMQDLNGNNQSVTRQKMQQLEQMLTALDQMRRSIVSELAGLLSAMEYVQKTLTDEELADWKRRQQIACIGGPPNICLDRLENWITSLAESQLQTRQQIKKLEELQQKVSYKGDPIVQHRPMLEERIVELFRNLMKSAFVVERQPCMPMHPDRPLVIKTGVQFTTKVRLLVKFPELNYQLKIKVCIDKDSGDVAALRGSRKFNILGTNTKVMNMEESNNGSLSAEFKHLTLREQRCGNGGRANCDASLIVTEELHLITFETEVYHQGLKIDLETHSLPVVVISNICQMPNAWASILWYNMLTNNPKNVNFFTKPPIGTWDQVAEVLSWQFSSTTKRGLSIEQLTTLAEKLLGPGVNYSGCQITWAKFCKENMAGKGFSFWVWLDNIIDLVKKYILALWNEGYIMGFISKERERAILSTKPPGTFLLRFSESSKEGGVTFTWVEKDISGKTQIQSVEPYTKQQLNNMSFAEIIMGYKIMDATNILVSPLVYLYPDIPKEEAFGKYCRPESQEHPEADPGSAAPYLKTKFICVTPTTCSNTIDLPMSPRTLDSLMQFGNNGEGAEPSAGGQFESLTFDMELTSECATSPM

CCCCCCCCCCCCCCCCCC(=O)O
not listed: [14] | [15] | [16] | [17] | [18] | [19]
inactive: all other assays above

O=C(OCCCCCOC(=O)c1ccccc1)c1ccccc1
active: [1] 7.25 µM | [2] 1.29 µM | [4] 1.28 µM | [5] 3 µM | [6] 1.99 µM | [8] 1.31 µM | [9] 1.07 µM | [11] 0.761 µM
not listed: [19]
inactive: all other assays above

Oc1ccc2c(c1)OC[C@@H](N1CCC(O)(c3ccc(F)cc3)CC1)[C@H]2O
not listed: [13] | [15] | [19]
inactive: all other assays above

CC(=O)OCCOCCOCCOC(C)=O
not listed: [5]
inactive: all other assays above

CCCCc1ccc2c(n1)[C@@H](c1ccc(OC)cc1C[C@H](C)C(=O)O)[C@H](C(=O)O)[C@H]2c1ccc2c(c1)OCO2
not listed: [13] | [16]
inactive: all other assays above

COc1cc(-c2nc(NC(=O)c3cc4cc(C)cc(C)c4n3CC(=O)O)sc2CCC2CCCCC2)c(OC)cc1Cl
active: [1] 19.3 µM | [2] 6.78 µM | [3] 6.35 µM | [4] 60.3 µM | [5] 12.1 µM | TIMP1, TIMP1 (gene 7076) 4.26 µM | [6] 6.91 µM | [7] 6.89 µM | [8] 24.6 µM | [9] 7.32 µM | [10] 7.34 µM | [11] 19.6 µM | [12] 9.05 µM | [19] 1.65 µM | [14] 2.2 µM | [15] 5.1 µM | [16] 7.74 µM | [17] 2.1 µM | [18] 9.04 µM

CCCCC(CC)COC(=O)CC(C(=O)OCC(CC)CCCC)S(=O)(=O)O (stereo not drawn)
active: [2] 85.5 µM | [3] 80.2 µM | [4] 50 µM | [6] 93.5 µM | [8] 50 µM | [9] 13.3 µM | [10] 79.9 µM | [12] 75.3 µM | [13] 43.8 µM | [19] 59.8 µM [middle of 4 runs] | [14] 77.1 µM and 82.5 µM | [15] 71.8 µM and 65 µM and 42 µM | [16] 85.9 µM and 83.5 µM | [17] 50.1 µM [middle of 4 runs] | [18] 79.2 µM [middle of 4 runs]
inactive: [1] | TIMP1, TIMP1 (gene 7076) | [7] | [11] | [14] | [15] | [16]

COc1cc(C=O)ccc1O
inactive: all assays above

Cc1ccccc1Cl
not listed: [17]
inactive: all other assays above

CC(=O)C(C)=CC1C(C)=CCCC1(C)C (stereo not drawn)
inactive: all assays above

OC[C@@H](O)[C@@H](O)[C@H](O)[C@H](O)CO
not listed: [17]
inactive: all other assays above

CCCCCCCCCCC
not listed: [15] | [17] | [18]
inactive: all other assays above

NC(=O)Cn1c(=O)cc(CCN2CCN(c3nccc4sccc34)CC2)c2ccc(F)cc21
active: [5] 39.1 µM | [7] 50 µM | [8] 50 µM | [9] 12.6 µM | [10] 34.6 µM | [11] 77 µM
not listed: [13] | [16] | [18] | [19]
inactive: all other assays above

CCOC(=O)C(C)(C)Oc1ccc(Cl)cc1
active: [9] 15.8 µM
not listed: [13]
inactive: all other assays above

From PubChem BioAssay (EPA / NIEHS)
